From paper PMC4336329 (PLoS ONE, 2015)
Out of some 310,000 compounds screened, about 14,000 (4.5%) showed an effect of 50% or more. Effects have a minus sign here. The entries come from a sample that favours strong results as a whole.

Biological target: human ether-à-go-go-related gene (hERG) potassium channel (human, UniProt Q12809)
Experiment: primary screen, population patch clamp on CHO cells stably expressing hERG; higher = less effect of the substance
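Also: peak tail current of the secondary pulse compared with the same well before compound.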

Chain of human ether-à-go-go-related gene (hERG) potassium channel (Q12809 whole entry, looked up): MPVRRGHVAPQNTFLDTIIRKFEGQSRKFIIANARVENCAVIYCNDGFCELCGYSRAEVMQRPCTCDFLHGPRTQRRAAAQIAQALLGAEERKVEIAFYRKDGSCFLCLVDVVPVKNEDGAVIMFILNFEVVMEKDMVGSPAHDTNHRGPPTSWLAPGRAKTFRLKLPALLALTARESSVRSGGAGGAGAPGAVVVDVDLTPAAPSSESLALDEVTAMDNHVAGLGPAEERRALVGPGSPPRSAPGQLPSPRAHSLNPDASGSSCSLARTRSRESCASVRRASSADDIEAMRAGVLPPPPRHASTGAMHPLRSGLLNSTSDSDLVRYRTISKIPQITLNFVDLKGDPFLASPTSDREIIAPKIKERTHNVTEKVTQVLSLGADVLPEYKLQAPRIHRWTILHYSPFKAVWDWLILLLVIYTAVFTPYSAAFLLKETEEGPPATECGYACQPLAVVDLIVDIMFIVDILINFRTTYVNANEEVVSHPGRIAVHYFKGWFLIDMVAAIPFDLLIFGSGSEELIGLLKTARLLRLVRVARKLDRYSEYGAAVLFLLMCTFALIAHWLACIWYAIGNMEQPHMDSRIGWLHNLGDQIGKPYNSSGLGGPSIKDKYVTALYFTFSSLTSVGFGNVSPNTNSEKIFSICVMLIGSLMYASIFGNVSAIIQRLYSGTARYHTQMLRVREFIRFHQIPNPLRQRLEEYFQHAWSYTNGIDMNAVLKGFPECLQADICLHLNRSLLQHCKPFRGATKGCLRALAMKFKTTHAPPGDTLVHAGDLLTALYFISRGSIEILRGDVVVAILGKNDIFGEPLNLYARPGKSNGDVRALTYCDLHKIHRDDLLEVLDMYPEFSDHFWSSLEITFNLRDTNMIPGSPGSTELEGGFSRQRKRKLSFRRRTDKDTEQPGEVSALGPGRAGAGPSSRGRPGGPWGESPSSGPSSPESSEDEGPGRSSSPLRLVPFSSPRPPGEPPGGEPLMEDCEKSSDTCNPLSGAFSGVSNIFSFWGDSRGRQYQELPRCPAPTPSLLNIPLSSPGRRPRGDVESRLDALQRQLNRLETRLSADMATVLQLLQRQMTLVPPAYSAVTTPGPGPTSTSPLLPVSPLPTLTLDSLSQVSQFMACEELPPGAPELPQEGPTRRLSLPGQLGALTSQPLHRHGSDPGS

Compound	hERG current change (%, negative = inhibition) at 10uM [%]
Cc1ccc(/C=C(\NC(=O)c2ccccc2)C(=O)OCc2ccccc2)cc1	10.3
COc1ccc(N(CC(=O)N2CCN(c3ccc(F)cc3)CC2)S(=O)(=O)c2c(C)n[nH]c2C)cc1	-69.4
Cc1nc(SCc2c(Cl)cccc2Cl)nc(OC(=O)N(C)C)c1C	-4.32
Cc1ccc(S(=O)(=O)N2CCN(CC(=O)Nc3ccc(N4CCOCC4)cc3)CC2)cc1C	-11.5
NC1=NC[C@H](Cc2ccccc2)N1CCc1cccc(F)c1	6.16
CN1CCN(C(=O)C2=C[C@H](c3coc4ccccc4c3=O)C[C@H](OCCCCO)O2)CC1	-20.3
CCC1CCCCN1Cc1nc(Cc2ccccc2Cl)no1 (stereo not drawn)	-10.4
CCCc1[nH]nc2c1C(c1ccc(O)c(OC)c1)C(C#N)=C(N)O2 (stereo not drawn)	-31.9
C#Cc1ccc([C@@H]2C=C(C(=O)Nc3ccccc3)O[C@H](OCC)[C@H]2CCCO)cc1	-22.2
N#Cc1ccccc1OCC(=O)NCC1(N2CCCCC2)CCCCC1	-29.4
COc1ccc(N2C(=O)c3ccccc3NC2c2ccc(OC)c(CSc3ccccn3)c2)cc1 (stereo not drawn)	2.62
O=C(NCc1cccc(Cl)c1)c1cnccn1	-9.28
O=C(O)c1ccc2c(c1)OCCCO2	4.27
Cc1ccccc1C(=O)Nc1ccnn1C1CCN(Cc2ccncc2)CC1	-45.1
CCN(CC(=O)NCc1ccc(Cl)cc1)C(=O)/C=C/c1cccs1	-49.1
S=C(NCCc1ccccc1)Nc1ccc(Br)cn1	3.98
O=C(c1ccc(Br)s1)N1CCN(c2ncccn2)CC1	-20.3
Cc1nn(Cc2ccc(Cl)cc2Cl)c(C)c1NC(=O)CCl	-60.9
CCN1CCCC1CNc1ncnc2c1[nH]c1ccc(Cl)cc12 (stereo not drawn)	-77.1
Cc1ccc(C)c(SCC(=O)Nc2oc(C)c3c(C)n[nH]c(=O)c23)c1	-52.4

Compound	hERG current change (%, negative = inhibition) at 10uM [%]
COc1ccc(/C=N/NC(=O)c2cc(-c3cccn3C)n[nH]2)cc1OC	-27.5
Cc1c(C(=O)N2CC(C)OC(C)C2)sc2nc(-c3ccccc3)cn12 (stereo not drawn)	-15.2
COc1ccc(N=C2SC(CC(=O)Nc3ccccc3)C(=O)N2CCN2CCOCC2)cc1 (stereo not drawn)	-23.1
Cc1ccc(/C=N/NC(=O)CSc2nc3ccccc3n2C)s1	-17.4
Cc1ccc(Sc2ncccc2COC(=O)NC(C)C)cc1	4.99
O=C(NN1C(=O)c2ccccc2NC1c1ccco1)c1ccc(Br)cc1 (stereo not drawn)	-76.6
CC1CCCCN1CC(O)COc1ccc(OCC(O)CN2CCCCC2C)cc1 (stereo not drawn)	16.4
Cc1cccc(-n2cnc3cc([N+](=O)[O-])ccc32)c1	-51.9
Cc1c(CN2CCC(n3nccc3NC(=O)C3CC3)CC2)[nH]c2ccccc12	-61
Cc1nnc(NC(=O)CN2CCN(Cc3c(Cl)cccc3Cl)CC2)s1	9.97
C#Cc1ccc([C@@H]2C=C(C(=O)N3CCN(Cc4ccc5c(c4)OCO5)CC3)O[C@H](OCCCCO)C2)cc1	-64.1
CC(/C=N/Nc1nncc(=O)[nH]1)=C\c1ccccc1	3.08
Brc1ccccc1OCCNCc1ccccc1.O=C(O)C(=O)O	-29.8
COc1ccc(C(=O)NC(C)CCc2ccccc2)c(O)c1 (stereo not drawn)	-55.5
Cc1ccc2c(c1)S/C(=C\c1cccc[n+]1C)N2CCO.[I-]	-0.805
COc1ccc(C(=O)N/C(=C/c2ccc(Cl)cc2)C(=O)NCc2ccncc2)cc1	-65.4
O=C(CSc1nc2c(c(=O)n1-c1ccc(Br)cc1)SCC2)NCC1CCCO1 (stereo not drawn)	-60.9
Cc1ccn2c(-c3csc(NCc4ccco4)n3)c(C)nc2c1	-64.9
COCCNC(=O)C1CC2Cn3c(nc4cc(C)c(C)cc43)C2N1C (stereo not drawn)	8.23
CCN1CCN(c2cc(C)c3cc(NC(=S)N4CCCC4)ccc3n2)CC1	-15.9

Compound	hERG current change (%, negative = inhibition) at 10uM [%]
CCc1ccc(-c2nc(CSCC(=O)N3CCN(c4ccccn4)CC3)c(C)o2)cc1	-50.7
Cn1c(NN)nc2sc3c(c2c1=O)CC(C)(C)OC3	9.89
Cc1noc(C)c1CSc1nnc2ccc3ccccc3n12	-25.1
CCCCOc1ccc(/C=N/Nc2cc(N3CCOCC3)nc(C)n2)cc1	-30.5
CCOC(=O)c1c(-c2ccccc2)oc2ccc(O)c(CN3CCOCC3)c12	-37
Cc1ccccc1CSc1nnc(-c2ccccn2)n1C	-1.96
COc1ccc(Cl)cc1NC(=O)c1cc(-c2ccc(C)cc2O)n[nH]1	15.9
CCOc1ccc(S(=O)(=O)Nc2ccc(C(=O)NCCCN3CCCC3=O)cc2)cc1	0.2
C#CCOCCOCCOCCNc1nc(N2CCN(C(=O)[C@H]([C@@H](C)CC)n3cc([C@@H](N)Cc4ccc(O)cc4)nn3)CC2)nc(N2CCN(C(=O)[C@H](Cc3cc4ccccc4[nH]3)n3cc([C@@H](N)C(C)CC)nn3)CC2)n1.Cl (stereo partly drawn)	3.33
COCCNC(=O)C(OC(=O)C1=Cc2ccccc2OC1)C(C)C (stereo not drawn)	10.3
Cc1ccc(Cn2cc(C=O)c3ccccc32)cc1	1.48
COc1ccc(-c2cc(C(F)(F)F)nc(SCC(=O)N(C)Cc3cnn(C)c3C)n2)cc1OC	-42.4
Cc1ccc2nc(NC(=O)Cn3nc(C)c([N+](=O)[O-])c3C)sc2c1	-23.5
Cc1ccc2c(c1)C1CN(C)CCC1N2S(=O)(=O)c1ccccc1F (stereo not drawn)	-32.4
CCC(=O)N1CCc2cc(Br)cc(S(=O)(=O)N3CCCCC3CC)c21 (stereo not drawn)	0.791
O=c1c2c(ncn2C2CCCC2)n(Cc2ccccc2)c(=O)n1CCOc1ccccc1	-8.64
Cc1c(NC(=O)CN(c2ccc(F)cc2)S(=O)(=O)c2ccccc2)c(=O)n(-c2ccccc2)n1C	-0.664
CCN(CC)CCOC(=O)CCc1cccc2ccccc12.O=C(O)C(=O)O	-42.6
Cc1c(C(=O)N2CCN(c3ccccn3)CC2)sc2ncnc(N3CCN(c4ccccc4)CC3)c12	-32.8
Cc1noc(C)c1S(=O)(=O)NCc1ccc(CN(C)C)cc1.Cl	6.09
